Compounds with a hit are over-represented: about 7.5% of the library has one in this group of screens.
ELG1 repair inh – qHTS screen for small molecules that inhibit ELG1-dependent DNA repair in human embryonic kidney (HEK293T) cells expressing luciferase-tagged ELG1; HEK293T ELG1-luciferase reporter, luminescence, 16 h; DNA damage induced by 5-fluorouridine; hit rate 2.3% among 330,000; AID 504467, 2011; Potency, µM (series often up to 46.1 µM), for inactives: top-dose activity change, negative = inhibition, hits mostly inhibitors; note: potency is the fitted concentration of half-maximal effect; nearly all actives have a fitted effect of over 55% in size
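In this reporter screen, reduction of luminescence relative to DMSO vehicle indicated activity. Compounds and 5-fluorouridine were added together to 2,000 cells per well, incubated for 16 hr at 37 °C, then developed with ONE-Glo.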
RORgamma inh – qHTS for inhibitors of ROR gamma transcriptional activity; Drosophila S2 Gal4-RORgamma UAS-luciferase reporter, 20 h; hit rate 5.4% among 310,000; Nuclear receptor ROR-gamma (Mus musculus), P51450; Potency, µM (titrated, usually from 53.6 µM), without a hit: at the highest dose activity change, negative = inhibition, hits mostly inhibitors; note: potency is the fitted concentration of half-maximal effect; nearly all actives have a fitted effect of over 60% in size
Target sequence (P51450 whole entry, looked up, the tested form may be a part): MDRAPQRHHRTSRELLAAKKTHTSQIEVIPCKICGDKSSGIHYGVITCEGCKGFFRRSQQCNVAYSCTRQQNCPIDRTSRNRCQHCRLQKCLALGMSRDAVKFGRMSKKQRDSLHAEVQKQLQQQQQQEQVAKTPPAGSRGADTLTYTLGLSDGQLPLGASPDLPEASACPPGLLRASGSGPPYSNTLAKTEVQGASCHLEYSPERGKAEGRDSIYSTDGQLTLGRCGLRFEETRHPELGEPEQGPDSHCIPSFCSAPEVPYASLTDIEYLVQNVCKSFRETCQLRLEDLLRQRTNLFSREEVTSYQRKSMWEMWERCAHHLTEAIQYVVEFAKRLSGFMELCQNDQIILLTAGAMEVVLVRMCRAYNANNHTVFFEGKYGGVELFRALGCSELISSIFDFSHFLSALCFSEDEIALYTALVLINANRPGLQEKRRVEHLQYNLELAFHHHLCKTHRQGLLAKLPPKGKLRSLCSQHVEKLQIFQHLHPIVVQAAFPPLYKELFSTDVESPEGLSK
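Using a luciferase readout, inhibitors were identified by reduced reporter activity in Drosophila cells coexpressing a copper-inducible Gal4–ROR gamma fusion and UAS-driven Photinus luciferase, incubated 20 hr after 700 uM copper sulfate.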
B2AR arrestin – qHTS assay of beta-arrestin-biased ligands of beta2-adrenergic receptor; Beta-2 adrenergic receptor (Homo sapiens), P07550; beta-arrestin recruitment to beta2AR, cell-based reporter; Potency, µM (series often up to 46.1 µM), for inactives: top-dose activation, hits mostly activators; hit rate 0.02% among 330,000; AID 492947, 2010;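 note: potency is the fitted concentration of half-maximal effect; 0% = DMSO controls and full agonism = EC100 isoproterenol or metaproterenol; nearly all actives have a fitted effect of over 65% in size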
TSHR antagonist – Antagonists of the Thyroid Stimulating Hormone Receptor: HTS campaign. TSHR-expressing cells, TSH-stimulated cAMP HTRF, 2 h; hits give low values. AID 504810, 2011. Thyrotropin receptor (Homo sapiens), P16473. hit rate 0.2% among 330,000. activity change, negative = inhibition, % at 11.5 µM;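 active = activity change below a set negative limit, meaning inhibition stronger than a set level, cut at about -70% in these data; inconclusive = activity change between two set negative limits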
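Cell-based HTRF cAMP assay; TSHR cells + compound, TSH EC80 (4nM final), 2 h, 37 deg C. Lysis with anti-cAMP cryptate and cAMP-d2, 30 min RT, read 665/620 nm.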
VP16 counter – VP16 counterscreen qHTS for inhibitors of ROR gamma transcriptional activity. Drosophila S2 Gal4-VP16 UAS-luciferase, luminescence, 20 h. Potency, µM (top dose mostly 53.6 µM), without a hit: at the top dose activity, negative = inhibition, hits mostly inhibitors. hit rate 3.5% among 310,000. AID 2546, 2010;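 note: Gal4-VP16 expression switched on by copper sulfate through the metallothionein promoter; potency is the fitted concentration of half-maximal effect; nearly all actives have a fitted effect of over 50% in size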
* marks the source's active call; other numbers are inactive results; ? = inconclusive; / = no result given; [ ] = another dose, or the depositor's remark. Unless noted, calls come from the whole dose curve; as a rule, active = well fitted curve in the direction sought with a large enough effect; inconclusive = small, poorly fitted or top-dose-only effect, or another doubt; inactive = no such curve, though single readings can be large; an effect the other way counts as inactive or inconclusive. Unless noted, % is set by controls: 0 for no effect and ±100 for the full control effect.

SMILES	ELG1 repair inh	RORgamma inh	B2AR arrestin	TSHR antagonist	VP16 counter
COc1ccc(C(=O)Nc2ccccc2C(=O)N/N=C/c2ccncc2)cc1OC	?	3.55µM*	-0.1%	-6.0	5.62µM*
Cc1c(Cl)cccc1NC(=O)CSc1nnc(C)n1-c1ccccc1	?	24.8%	0.3%	0.5	13.2%
COc1cc(/C=N/N2C(=O)CSC2=S)ccc1O	4.1%	2.8%	-0.1%	12.9	1.0%
O=C(Nc1ccc(NC(=O)C2CC2)nc1)c1ccco1	?	?	-0.5%	3.4	1.0%
COCC1C2CC[C@H]3C(OCc4ccc(F)cc4C(F)(F)F)OC[C@]4(C)[C@H]3C2=C(CN4C(=O)OC(C)(C)C)[C@H](C)C1COC (stereo partly specified)	/	-0.4%	/	/	6.4%
CC(C)(C)C(=O)NC(=S)Nc1ccccn1	?	12.6µM*	-0.4%	-4.0	?
COCCn1c(=O)cnc2cnc(OCc3ccccc3)nc21	/	-0.5%	/	/	-9.7%
O=C(N/N=C/c1ccccn1)c1[nH]c2ccc([N+](=O)[O-])cc2c1-c1ccccc1	-9.8%	5.01µM*	-0.8%	-14.7	1.8%[10 µM]
COc1ccccc1OCCNC(=O)c1cccc(S(=O)(=O)N2CCN(Cc3ccccc3)CC2)c1	20.6µM*	/	0.0%	-1.9	/
Cc1ccc(-c2csc3nc(SCC(N)=O)n(Cc4ccccc4)c(=O)c23)cc1	23.1µM*	11.2µM*	?	-0.8	?
COCCCNC(=O)c1cc(Sc2ccc(F)cc2)nc2ccccc12	-25.8%	17.4%	-0.7%	14.0	-2.0%
O=C1Nc2ccccc2/C1=C\C(=O)c1ccccc1	?	12.6µM*	-0.6%	-3.0	?
O=C(NC1CC1)c1ccc(-c2nc3ccccc3s2)s1	?	7.94µM*	-0.3%	-0.2	?
C[C@@H](C1[C@@H](O)CC2C3C=CC4C[C@@H](O)CC[C@]4(C)[C@H]3CC[C@@]21C)[C@@H]1CCCCN1 (stereo partly specified)	/	8.3%	/	/	2.1%
O=C(O)c1ccc(S(=O)(=O)N[C@H](Cc2ccc([N+](=O)[O-])cc2)C(=O)O)cc1	/	4.3%	0.3%	9.6	-4.3%
CCOc1ccccc1NC(=S)NCCc1ccc(F)cc1	-10.4%	1.58µM*	0.2%	-9.4	10µM*
Cc1cc(Br)ccc1NC(=S)N1CCOCC1	-4.8%	12.6µM*	-0.4%	-4.1	1.2%
COc1ccc(CCNC(=O)c2c(C)nc3ccccn23)cc1	?	?	-0.4%	-7.7	-20.3%
COC(=O)c1sccc1NC(=O)Nc1ccc(C)c(C)c1	?	0.0%	-0.9%	-10.2	?
CN(c1ccc(C(=O)Nc2cccc(O)c2)cc1)S(=O)(=O)c1ccccc1	?	?	0.1%	-12.6	0.3%
CC(C)Cc1ccc(CC(=O)O)cc1	/	-13.0%[10 µM]	/	/	-7.8%
O=C(Nc1ccc(NC(=O)c2ccco2)nc1)c1cccnc1	?	0.794µM*	0.5%	17.2	?
Cc1ccccc1OCC(=O)Nc1ccccc1C(=O)NC1CC1	5.17µM*	/	-0.6%	14.9	/
COc1ccc2c(c1)C(c1ccccc1)NC(=O)C2 (stereo unspecified)	7.0%	/	0.2%	-6.3	/
CCn1c(Cc2cccc3ccccc23)nnc1SCC(=O)Nc1nccs1	?	14.1µM*	-0.1%	-7.4	?
SMILES	ELG1 repair inh	RORgamma inh	B2AR arrestin	TSHR antagonist	VP16 counter
CCNC(=O)Nc1nc2ccccc2s1	?	8.4%	-0.4%	-5.6	-0.8%
Cc1ccc(/C=N/NC(=O)Cc2ccc(Cl)cc2)s1	13.3%	-23.7%	0.2%	46.3	?
COc1ccc(-c2n[nH]c(=S)n2CC(C)C)cc1	-2.1%	10µM*	-0.2%	-4.2	?
c1ccc2sc(SN3CCOCC3)nc2c1	21.0%	10µM*	-0.9%	-0.1	7.08µM*
CCOc1ccc(N2C(=O)CC(Sc3nc(C)cc(C)n3)C2=O)cc1 (stereo unspecified)	0.9%	0.1%[10 µM]	-0.3%	-1.3	3.4%
Cc1ccc(-c2cc(C3C4C=CCCC4(C)C(=O)N3Cc3ccccc3)ccc2F)cc1 (stereo unspecified)	/	14.5%	/	/	-3.0%
COC(=O)c1nn(-c2ccc3c(c2)CCN3C(C)=O)cc1O	-19.1%	7.08µM*	-0.3%	0.1	8.91µM*
O=C1/C(=C\c2cccc([N+](=O)[O-])c2O)SC(=S)N1Cc1ccccc1	8.2µM*	-63.0%	0.5%	-34.6	15.8µM*
COc1ccc(O[C@H]2C=C[C@@H](c3ccccc3)O[C@H]2COC(=O)N2CCCCC2)cc1	/	?	/	/	-17.9%[10 µM]
COc1ccc(CN2CCCC(C(=O)N3CCCCC3)C2)cc1OC (stereo unspecified)	-19.3%	-4.0%	-0.5%	-1.8	9.6%
CCOC(=O)N1CCN(c2ncnc3c2[nH]c2ccc(OC)cc23)CC1	?	0.3%	-0.1%	-6.4	-15.9%
CCc1c(C)nc2c(Br)cccc2c1SCCC#N	-19.7%	22.4%	-1.3%	-5.4	-3.6%
CC(C)(C)c1ccc(Oc2ccc(NC(=O)c3ccco3)cn2)cc1	-22.1%	?	3.5%	-35.7	?
COc1ccccc1CN(C)C(=O)COC(=O)c1c(C)noc1C	-0.8%	/	-0.2%	-3.0	/
Cc1ccc(C(=O)NCCNc2ncc(C(F)(F)F)cc2Cl)cc1[N+](=O)[O-]	0.5%	?	0.0%	-112.8*	-11.8%
CC(=O)c1cccc(NC(=S)NC(=O)c2ccc(Br)cc2)c1	?	5.62µM*	0.0%	7.4	10µM*
O=C(NC(=S)N1CCCCC1)C12CC3CC(CC(C3)C1)C2	2.7%	7.08µM*	-0.2%	7.3	12.6µM*
CCOc1ccc(C(=O)NC(=S)Nc2ccccc2OC)cc1[N+](=O)[O-]	-12.3%	7.08µM*	0.0%	-5.6	?
O=C(NC(=S)Nc1cccnc1Cl)c1ccc(Cl)cc1	?	8.91µM*	?	-5.2	?
NC(=S)NN=C1C2CC3CC(C2)CC1C3	-0.3%	2µM*	?	0.0	?
CC(C)C(=O)N(Cc1ccc(F)cc1)Cc1nc2ccccc2c(=O)[nH]1	-1.9%	11.2µM*	-0.1%	-2.5	-24.2%

Bioassay records from PubChem.
